Calls of active or inactive are those of the source. Unless noted, no rule for the calls is given here.
What was measured:
[1] = resazurin metabolic signal in HepG2 cells – cell-based, resazurin fluorescence, 24 h, PK04 Diversity Set, profiling panel (AID 1172); details: HepG2 viability, higher = more signal; also: test concentration not given here
[2] = budding yeast growth changes without added modifier – OD600, strain BY4716, 24 h, basal condition, primary screen (AID 1173); details: S. cerevisiae BY4716 growth, OD600, 24 h; higher = more signal, called active from +8 up or from −8 down
[3] = viability profiling in MM1S myeloma cells – cell-based, resazurin fluorescence, basal, 24 h, PK04 Diversity Set, profiling panel (AID 1174); details: higher = more signal, called active from +8 up or from −8 down;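 also: MM1S multiple myeloma cell line; test concentration not given here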
[4] = molecular target: Dihydroorotate dehydrogenase (quinone), mitochondrial (Plasmodium falciparum (isolate 3D7)) (UniProt Q08210); test: inhibition of P. falciparum DHODH – biochemical, C-terminal His tag, absorbance 600 nm, primary screen (AID 1175); details: PfDHODH enzyme, DCIP absorbance 600 nm; higher = more signal, called active from +8 up or from −8 down;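 also: recombinant parasite enzyme with a five histidine tag at its C terminus; test concentration not given here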
Dihydroorotate dehydrogenase (quinone), mitochondrial (Plasmodium falciparum (isolate 3D7)), sequence (Q08210 whole entry, looked up): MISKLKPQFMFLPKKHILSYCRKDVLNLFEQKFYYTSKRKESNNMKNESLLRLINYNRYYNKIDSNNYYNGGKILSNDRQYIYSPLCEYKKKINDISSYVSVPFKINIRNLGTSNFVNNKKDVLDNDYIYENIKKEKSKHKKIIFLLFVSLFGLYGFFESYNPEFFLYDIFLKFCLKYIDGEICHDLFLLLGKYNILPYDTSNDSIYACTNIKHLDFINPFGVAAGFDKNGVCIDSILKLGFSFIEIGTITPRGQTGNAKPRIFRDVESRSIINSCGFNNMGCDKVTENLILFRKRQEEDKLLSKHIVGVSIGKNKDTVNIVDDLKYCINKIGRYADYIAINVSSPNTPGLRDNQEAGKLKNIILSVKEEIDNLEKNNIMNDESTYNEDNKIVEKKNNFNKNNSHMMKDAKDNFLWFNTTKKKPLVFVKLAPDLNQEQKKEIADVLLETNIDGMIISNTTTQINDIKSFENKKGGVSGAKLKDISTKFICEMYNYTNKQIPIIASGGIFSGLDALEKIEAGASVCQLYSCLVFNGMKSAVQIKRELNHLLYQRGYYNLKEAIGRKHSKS

[5] = inhibition of PAO1 biofilm formation – strain PAO1, LB-PBS medium, absorbance 600 nm, primary screen (AID 1176); also: test concentration not given here; details: P. aeruginosa PAO1 growth/biofilm, A600, 12 h; higher = more signal
[6] = growth modulation of vineyard yeast isolate – strain RM11-1a, OD600, basal, 24 h, primary screen (AID 1177);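 also: cultures grown under basal conditions with no added stressor; test concentration not given here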; details: S. cerevisiae RM11-1a growth, OD600, 24 h; higher = more signal, called active from +8 up or from −8 down
[7] = growth of efflux-deficient E. coli DRC39 – strain DRC39, OD650, 24 h, E. coli filamentation inducers, primary screen (AID 1178);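 also: growth measured as culture turbidity by optical density at 650 nm; test concentration not given here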; details: E. coli DRC39 acrAB, higher = more signal, called active from +8 up or from −8 down
[8] = growth of efflux-deficient E. coli DRC39 – strain DRC39, OD650, 48 h, E. coli filamentation inducers, primary screen (AID 1179);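 also: screen aims at cell division blockers that make cells filament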; details: E. coli DRC39 delta-acrAB growth, higher = more signal, called active from +8 up or from −8 down
[9] = viability profiling in RPMI8226 myeloma cells – cell-based, resazurin fluorescence, basal, 24 h, PK04 Diversity Set, profiling panel (AID 1180); details: higher = more signal;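 also: RPMI8826 multiple myeloma cell line at 5000 cells per well; test concentration not given here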
[10] = molecular target: E3 ubiquitin-protein ligase XIAP (Homo sapiens) (UniProt P98170); test: small molecules binding XIAP protein – biophysical, small-molecule microarray, fluorescence 635 nm, primary screen (AID 1181); details: higher = more signal;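 also: score merges 667 nm emission and signal to noise over triplicate slides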
E3 ubiquitin-protein ligase XIAP (Homo sapiens), sequence (P98170 whole entry, looked up): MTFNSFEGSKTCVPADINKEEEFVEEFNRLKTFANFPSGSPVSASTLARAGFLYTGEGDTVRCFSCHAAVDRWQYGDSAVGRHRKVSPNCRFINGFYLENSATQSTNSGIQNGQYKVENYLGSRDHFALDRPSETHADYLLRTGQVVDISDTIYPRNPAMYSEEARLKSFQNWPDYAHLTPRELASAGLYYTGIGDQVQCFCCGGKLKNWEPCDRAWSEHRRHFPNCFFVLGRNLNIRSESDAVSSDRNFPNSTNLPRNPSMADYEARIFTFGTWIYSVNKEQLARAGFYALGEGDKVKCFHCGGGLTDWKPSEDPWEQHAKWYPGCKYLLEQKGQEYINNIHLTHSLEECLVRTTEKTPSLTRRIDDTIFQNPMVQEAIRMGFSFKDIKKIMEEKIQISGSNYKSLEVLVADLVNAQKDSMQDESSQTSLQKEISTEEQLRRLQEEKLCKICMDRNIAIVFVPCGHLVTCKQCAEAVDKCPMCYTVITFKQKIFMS

| SMILES | z-score [1] | z-score [2] | z-score [3] | composite z-score [4] | z-score [5] | z-score [6] | z-score [7] | z-score [8] | z-score [9] | composite z-score [10] |
| --- | --- | --- | --- | --- | --- | --- | --- | --- | --- | --- |
| O=C1O[C@H](c2ccccc2)[C@H](c2ccccc2)N2[C@H]1[C@@H](C(=O)N1CCN(c3ncccn3)CC1)[C@]1(C(=O)Nc3ccc(C#CC4=CCCCC4)cc31)[C@H]2c1ccc(O)cc1 | 1.03 | 0.866 (inactive) | 0.0054 (inactive) | -0.457 (inactive) | 0.902 (inactive) | 2.46 (inactive) | 0.105 (inactive) | 0.557 (inactive) | -0.441 | -0.0559 |
| [N-]=[N+]=NCc1ccccc1C[C@]1(C(=O)O)N=C(c2ccc(OCCCO)cc2)O[C@H]1c1ccccc1N=[N+]=[N-] | -0.213 | -0.496 (inactive) | -1.43 (inactive) | 2.26 (inactive) | -0.043 (inactive) | 1.45 (inactive) | 0.989 (inactive) | -0.0775 (inactive) | -1.82 | 0.0808 |
| COC(=O)[C@@]1(Cc2ccc(F)cc2)[C@H]2c3cc(C(=O)N(C)C)n(Cc4ccc(S(C)(=O)=O)cc4)c3C[C@H]2CN1C(=O)c1ccccc1 | -0.304 | 0.571 (inactive) | -0.0532 (inactive) | 0.382 (inactive) | 0.122 (inactive) | 0.325 (inactive) | -0.104 (inactive) | 0.118 (inactive) | -1.04 | -0.102 |
| O=C1NC(=O)C2C1C=CC(C(O)c1ccccc1)N2Nc1ccc(Cl)cc1Cl (stereo not given) | -2.45 | -17.3 (active) | -1.62 (inactive) | -0.782 (inactive) | 1.43 (inactive) | -15.4 (active) | 0.047 (inactive) | -0.224 (inactive) | -1.55 | 0.54 |
| CCCCC(=C=CC[C@@H](O)c1ccccc1OCCO)CCO | -0.202 | -2.07 (inactive) | 0.684 (inactive) | -0.782 (inactive) | 0.118 (inactive) | 0.853 (inactive) | 0.132 (inactive) | -0.0575 (inactive) | -0.552 | -0.24 |
| COc1ccc(C(O)C2C=CC3C(=O)N(C)C(=O)C3N2N2CCCCC2)c2ccccc12 (stereo not given) | -1.2 | -1.78 (inactive) | -1.64 (inactive) | 0.238 (inactive) | 0.503 (inactive) | 0.806 (inactive) | -0.413 (inactive) | -0.68 (inactive) | -1.71 | -0.202 |
| COc1ccc([Si](C)(C)[C@H]2[C@H](CC(=O)N3CCC[C@H]3CO)O[C@@]3(C(=O)N(Cc4cccc(N5C(=O)c6cccc7cccc5c67)c4)c4ccccc43)[C@@H]2C)cc1 | -1.13 | 0.547 (inactive) | -0.712 (inactive) | -1.74 (inactive) | 0.495 (inactive) | 1 (inactive) | -0.672 (inactive) | -0.881 (inactive) | -1.28 | 0.013 |
| COC(=O)[C@@]1(Cc2ccc(OC)cc2)[C@H]2c3cc(C(=O)N4CCCC4)n(Cc4ccccc4)c3C[C@H]2CN1C(=O)c1ccccc1 | -2.62 | 1.04 (inactive) | -0.912 (inactive) | -0.264 (inactive) | 0.219 (inactive) | 0.479 (inactive) | -0.559 (inactive) | 0.0434 (inactive) | -3.16 | -0.065 |
| CC(C)(C)OC(=O)CC[C@]1(C(=O)NCC(O)CO)COC(c2ccc(OCCCO)cc2)=N1 (stereo not given in full) | 0.245 | 0.525 (inactive) | 0.198 (inactive) | 0.563 (inactive) | 0.826 (inactive) | 1.51 (inactive) | 0.116 (inactive) | 0.0752 (inactive) | 0.467 | -0.181 |
| C=CCNC(=O)[C@H]1[C@@H]2C(=O)O[C@@H](c3ccccc3)[C@@H](c3ccccc3)N2[C@@H](c2ccc(O)cc2)[C@]12C(=O)N(C(=O)OCCOC)c1ccc(C#CCNC(N)=O)cc12 | -0.173 | 0.516 (inactive) | 0.244 (inactive) | 0.132 (inactive) | 0.911 (inactive) | 1.14 (inactive) | 0.204 (inactive) | -0.135 (inactive) | -0.17 | -0.219 |
| O=C1O[C@H](c2ccccc2)[C@H](c2ccccc2)N2[C@H]1[C@@H](C(=O)O)[C@]1(C(=O)Nc3ccc(C#CCCO)cc31)[C@H]2c1ccc(O)cc1 | 1.11 | -0.326 (inactive) | 1.5 (inactive) | 0.158 (inactive) | 0.0568 (inactive) | 0.0737 (inactive) | 0.994 (inactive) | 1.69 (inactive) | 1.14 | -0.127 |
| CC(C)(C)OC(=O)CC[C@]12N=C(c3ccc(OCCCO)cc3)O[C@H]1c1ccccc1N(CCS(=O)(=O)c1ccccc1)C2=O | 0.0763 | 0.688 (inactive) | -3.32 (inactive) | 0.017 (inactive) | 2.21 (inactive) | 1.84 (inactive) | 0.908 (inactive) | 0.0504 (inactive) | -1.19 | 0.0761 |
| COCCOC(=O)N1C(=O)[C@@]2(c3cc(C#CC4=CCCCC4)ccc31)[C@H](C(=O)N1CCc3cc(OC)c(OC)cc3C1)[C@H]1C(=O)O[C@H](c3ccccc3)[C@H](c3ccccc3)N1[C@@H]2c1ccc(OCCO)cc1 | 0.149 | 1.18 (inactive) | 0.516 (inactive) | -0.352 (inactive) | 3.64 (inactive) | 1.38 (inactive) | 0.14 (inactive) | -0.316 (inactive) | 0.492 | -0.139 |
| C=CCNC(=O)[C@H]1[C@@H]2C(=O)O[C@@H](c3ccccc3)[C@@H](c3ccccc3)N2[C@@H](c2ccc(OCCO)cc2)[C@]12C(=O)N(C(=O)OCCOC)c1ccccc12 | -0.732 | 1.41 (inactive) | -0.738 (inactive) | 1.17 (inactive) | 1.11 (inactive) | 2.32 (inactive) | -0.595 (inactive) | -1.27 (inactive) | -0.0749 | -0.0969 |
| O=C1O[C@H](c2ccccc2)[C@H](c2ccccc2)N2[C@H]1[C@@H](C(=O)Nc1nc3ccccc3s1)[C@]1(C(=O)Nc3ccc(C#CCCO)cc31)[C@H]2c1ccc(OCCO)cc1 | -0.251 | 1.2 (inactive) | 0.527 (inactive) | -1.6 (inactive) | 1.85 (inactive) | 1.67 (inactive) | -0.567 (inactive) | 0.161 (inactive) | -1.3 | 0.0637 |
| COc1ccc(C(=O)O[C@H]2CC[C@]3(C)C4=C(CCC3C2(C)C)[C@]2(C)CC[C@H]([C@H](C)CCCC(C)C)[C@@]2(C)CC4)cc1 (stereo not given in full) | 1.09 | 1.77 (inactive) | 0.873 (inactive) | -1.74 (inactive) | 0.814 (inactive) | -1.09 (inactive) | 1.25 (inactive) | 1.11 (inactive) | 1.37 | -0.142 |
| COC(=O)[C@@]1(Cc2ccc(F)cc2)[C@H]2c3cc(C(=O)N4CCCC4)n(Cc4ccc(C)o4)c3C[C@H]2CN1C(=O)c1ccccc1 | -0.814 | 0.707 (inactive) | -6.17 (inactive) | -1.04 (inactive) | -0.595 (inactive) | 0.544 (inactive) | -0.201 (inactive) | 0.548 (inactive) | -5.35 | 0.0623 |
| CCCCN1CC=CC23O[C@@H]4C=CCOC(=O)[C@@H]4[C@H]2C(=O)N(CCCCCO)[C@@H]3C1=O (stereo not given in full) | 0.371 | 0.0133 (inactive) | -0.86 (inactive) | -0.165 (inactive) | 0.91 (inactive) | -0.176 (inactive) | -0.967 (inactive) | -0.982 (inactive) | -0.531 | 0.327 |
| COc1ccc(C(O)C2C=CC3C(=O)NC(=O)C3N2Nc2ccccn2)cc1 (stereo not given) | -0.396 | 0.0843 (inactive) | -0.285 (inactive) | 0.91 (inactive) | 0.366 (inactive) | 0.31 (inactive) | -0.276 (inactive) | -0.401 (inactive) | -0.721 | -0.893 |
| Cc1ccc(S[C@]2(C(=O)NCCN3CCOCC3)CC(=O)N(Cc3ccccc3)[C@@H]2c2ccc(CO)cc2I)cc1 | -0.396 | -3.23 (inactive) | -2.91 (inactive) | -4.58 (inactive) | 0.422 (inactive) | -1.71 (inactive) | 0.359 (inactive) | -0.46 (inactive) | -2.02 | -0.152 |
| CC(C)N1C(=O)c2ccccc2[C@](C)(C(=O)NCc2ccccc2)[C@@H]1c1ccc(CO)cc1 | -0.394 | -0.704 (inactive) | -1.09 (inactive) | 0.0524 (inactive) | 1.06 (inactive) | -0.271 (inactive) | 0.0861 (inactive) | -0.681 (inactive) | 0.121 | 0.0623 |
| O=C1OCCC/C=C\[C@H]2OC34C=CCN(Cn5nnc6ccccc65)C(=O)[C@H]3N(CCO)C(=O)[C@@H]4C12 (stereo not given in full) | -0.345 | -0.0322 (inactive) | 0.158 (inactive) | 1.16 (inactive) | 0.469 (inactive) | 0.821 (inactive) | 0.254 (inactive) | -0.146 (inactive) | 0.0966 | 0.213 |
| C=C[C@H](COC(C)=O)N(C(=O)OC(C)(C)C)S(=O)(=O)c1ccc(Br)cc1 | 0.738 | -0.705 (inactive) | -0.76 (inactive) | -0.0237 (inactive) | -0.621 (inactive) | 0.625 (inactive) | 0.623 (inactive) | 0.386 (inactive) | -0.17 | 0.137 |
